About 83,000 compounds went through this panel and 20% of them were active in at least one assay; those are over-represented in the sample as a whole.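 Values shown are percent growth following 48 h exposure of cells in 96-well plates to a single concentration of compound; below 10 was considered active.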 Activity calls are given as the source filed them.
Each compound was assayed on HCT-15 colon (assay: NCI-60 one-dose screen, 48 h (100 = growth as untreated, 0 = no growth, -100 = all killed)). Conditions: 10 µM unless noted.
Procedure: Growth inhibition of the HCT-15 human tumor cell line is measured as a screen for anti-cancer activity. Cells are grown in 96 well plates and exposed to the test compound for 48 hours. Compounds are tested at a single concentration, which is 10^-5 M for most compounds. The reported endpoint is percent growth (GI% or GIPRCNT), where numbers from 0 - 100% represent growth inhibition, and numbers from -100% - 0 represent cell death. For example, a value of 40 represents 60% growth inhibition. A value of 0 means no net growth occurred over the course of the experiment. A value of -40 indicates 40% of cells at the beginning of the experiment died by the end of the experiment. A value of -100 means all cells are dead at the end of the experiment.
NCI-60 Human Tumor Cell Lines Screen was performed using the standard one-dose NCI protocol, which is described in more detail at https://dtp.cancer.gov/discovery_development/nci-60/default.htm.
Compounds with GIPRCNT values below 10 were considered active. Activity score was based on GIPRCNT using the following formula: […]
Score is 0 for GIPRCNT values of 100 or above, 50 for GIPRCNT values of 0, and 100 for GIPRCNT values of -100.

Compound	growth
O=S(=O)(NCCNc1cc(-c2cn(-c3ccccc3)nc2-c2cccc(O)c2)ccn1)c1ccc(Cl)cc1	7.32% (active)
CC(C)(C)c1ccc(OCCCCCCCN2CCNCC2)cc1	-22.1% (active)
O=C(O)/C(=C/c1ccc(O)cc1)c1ccccc1	104% (inactive)
O=c1[nH]c2c3ccncc3cc(-c3cccc(Cl)c3)c2c2cnccc12	43.3% (inactive)
[B-][N+](CC)(CC)c1ccccc1	100% (inactive)
c1cnc2[nH]cc(-c3csc(-c4cn(CCCN5CCCCC5)c5ccccc45)n3)c2c1	4.45% (active)
Oc1ccc(Nc2ccccc2)cc1	82.5% (inactive)
C=C1C(=O)O[C@H]2[C@H]1CC/C(COC(=O)NCCc1c[nH]c3ccccc13)=C\CC[C@@]1(C)O[C@@H]21	-9.58% (active)
CCC(=O)c1c(C)[nH]c(C)c1C	10.6% (inactive)
COc1ccc2c(c1)c1nc3cc(C)c(C)cc3nc1n2CCN(C)C	-80.3% (active)
Clc1ccccc1-c1nc(Nc2nc3ccccc3s2)nc(C(Cl)(Cl)Cl)n1	19.2% (inactive)
CN(C)CCCCC(C(=O)CBr)(c1ccccc1)c1ccccc1	-33.9% (active)
COC(=O)[C@]12CC[C@@H](C)[C@H](C)[C@@H]1C1=CC(=O)[C@@H]3[C@@]4(C)C[C@@H](O)[C@H](O)[C@@]5(C)COC(=C45)C[C@@]3(C)[C@]1(C)CC2	26.5% (inactive)
COC(=O)[C@]12CC[C@@H](C)[C@H](C)[C@@H]1C1=CC[C@@H]3[C@@]4(C)C[C@@H](OC(C)=O)[C@H](O)[C@@](C)(CO)[C@@H]4[C@H](O)C[C@@]3(C)[C@]1(C)CC2	-94.5% (active)
C=C(C)[C@@H]1CC[C@]2(C)[C@H](CC=C3[C@@H]4CC(C)(C)CC[C@]4(C=O)CC[C@]32C)[C@@]1(C)CCCN	42.1% (inactive)
COc1ccc(-c2cc(/C=C/C(=O)c3ccc(OC)c(OC)c3)[nH]n2)cc1	12.5% (inactive)
N=C(N)c1ccc(S(N)(=O)=O)cc1	104% (inactive)
O=C(O[C@@H]1Cc2c(O)cc(O)cc2O[C@@H]1c1cc(O)c(O)c(O)c1)c1cc(O)c2c(c1)OCO2	104% (inactive)
O=[N+]([O-])c1cc(S(=O)(=O)c2ccc(F)c([N+](=O)[O-])c2)ccc1F	36.5% (inactive)
CCCCC/C(=C\c1ccccc1)C1OC(C)C(C)O1 (stereo not given)	109% (inactive)

Compound	growth
Oc1cccc2oc(=S)[nH]c12	102% (inactive)
COc1ccc(-c2nc3ncccn3c2-c2nc3ccc(Br)cc3[nH]2)cc1	84.6% (inactive)
Cc1cc(N2CCN(C)CC2)nc(N(CCNc2ccnc3cc(Cl)ccc23)Cc2ccco2)n1	18.1% (inactive)
NCCNc1nc(-c2ccccc2)nc2nc(-c3ccccc3)oc12	70% (inactive)
Cc1ccc(NC2CC(=O)N(c3c(C)cc(C)cc3C)C2=O)c(C)c1 (stereo not given)	105% (inactive)
N#CC1=C(N)Oc2ccc3ccccc3c2C1c1ccccc1Cl (stereo not given)	24% (inactive)
COc1cccc(-c2nn(-c3ccccc3)cc2-c2ccnc(NCCNS(=O)(=O)c3cccc(F)c3)c2)c1	24.3% (inactive)
Cc1ccc(-c2nc([P+](c3ccccc3)(c3ccccc3)c3ccccc3)c(N3CCOCC3)o2)cc1	54.1% (inactive)
C=C1CC[C@@H](C(=O)OC)Cc2nc(C)ccc21	102% (inactive)
N#C/C(=C\c1ccc(-c2ccccc2)o1)c1nc(-c2ccco2)cs1	47.6% (inactive)
COc1ccc(-c2n/c(=C\c3c(O)[nH]c4ccc(OC)cc34)cc3c2=Nc2ccccc2-3)cc1	0.939% (active)
CCCCC[C@H]1C/C=C2/C(=O)C(Cl)=C[C@@H]2C/C=C\CCCC(=O)O[C@@H](CCCCC)C/C=C2/C(=O)C(Cl)=C[C@@H]2C/C=C\CCCC(=O)O1	-24.6% (active)
O=C(/C=C/c1cccc(O)c1)c1ccccc1O	92.9% (inactive)
CCN1CCN(c2nc(C)cc(N(CCCNc3ccnc4cc(Cl)ccc34)Cc3ccco3)n2)CC1	17.9% (inactive)
CC1=NN(c2ccc(S(=O)(=O)O)cc2Cl)C(=O)C1	112% (inactive)
COC(=O)[C@]12CC[C@@H](C)[C@H](C)[C@@H]1C1=CC[C@@H]3[C@@]4(C)C[C@@H](O)[C@H](O)[C@@](C)(CO)C4=CC[C@@]3(C)[C@]1(C)CC2	-60.8% (active)
CC1(c2ccccc2)OC1C(=O)O (stereo not given)	106% (inactive)
C/C(=C(/c1ccccc1)c1ccc(N2C(=O)c3cccc4c(NCc5ccccc5)ccc(c34)C2=O)cc1)c1ccccc1	103% (inactive)
COc1cc2c(cc1-c1c(C)noc1C)ncc1nc(C3CCCCC3)n([C@@H](C)COC(F)F)c12	20.9% (inactive)
COc1cc2c(cc1OC)C(=O)/C(=C/c1cc(-c3ccc4c(c3)OCO4)n[nH]1)C2	-39.9% (active)

Source: PubChem BioAssay (NCI)
